Experimental findings from PubChem BioAssay AID540313 (Sanford-Burnham Center for Chemical Genomics, 2011) are described below.

Where “and” joins values, the source holds several entries; their conditions need not be identical. Equal values may be shown once. Out of some 2,500 compounds screened, fewer than 10 were called active.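 The calls were made as follows: active = inhibition of at least 30% at 20 µM; inactive = the rest.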 The list is a sample of the results.

The experiment in a line: colorimetric readout interference by compounds, confirmation, artefact control for Scp-1 inhibitor project, biochemical, single concentration (AID 540313).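 Also: compounds added after enzyme reaction finished so only phosphate colour detection is probed; plate controls were DMSO wells with completed Scp-1 reaction for no effect and substrate wells lacking enzyme for full effect.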 To be noted: Colorimetric interference counterscreen, malachite green absorbance 630 nm; at 20 µM; active compounds read high. On the technique in general: The purpose of a counterscreen is to sort out artefacts and off-target activity.
On to `O=C(N/N=C/c1ccco1)c1ccc(C(=O)N/N=C/c2ccco2)o1`, for which the apparent inhibition (interference) is -14.2% (inactive).

As for `C[N+](C)(C)CCNC(=O)c1cc[n+](Cc2ccccc2)c(/C=N/O)c1`, the apparent inhibition (interference) was -12% (inactive).

Consider `Cc1cc(C(=O)OCC(=O)NCc2ccco2)c(C)n1-c1ccccc1`, for which the apparent inhibition (interference) was -9.53% (inactive).

For the compound `COc1cc(Cl)cc(C2NC(=O)NC(C)=C2C(=O)NCc2ccccc2)c1O` (stereo not drawn), the apparent inhibition (interference) was -16.4% (inactive) and -17.8% (inactive).

Turning to `O=C(COC(=O)c1cnc(Cl)c(Cl)c1)NCc1ccco1`, the apparent inhibition (interference) was -17.8% (inactive).

As for `O=C(COC(=O)c1ccccc1O)NCc1ccco1`, the apparent inhibition (interference) was -13.4% (inactive).

For `COc1cccc(CC(=O)OCC(=O)NCc2ccc3c(c2)OCO3)c1`, the apparent inhibition (interference) is -8.18% (inactive).

As for `CC(C)CCOc1ccc(C(=O)C[N+]2(C)CCOCC2)cc1`, the apparent inhibition (interference) is -0.2% (inactive).

`CO/N=C(\C(=O)N[C@@H]1C(=O)N2C(C(=O)O)=C(COC(C)=O)CS[C@H]12)c1csc(N)n1` (stereo in doubt): the apparent inhibition (interference) was -15.6% (inactive).

`O=c1[nH]n(-c2ccc([N+](=O)[O-])cc2)c(=O)c2ccccc12`: the apparent inhibition (interference) is -12.9% (inactive).

On to `CCCCCN1CC(O)=C(c2nc(-c3ccc(Cl)cc3)cs2)C1=N`, for which the apparent inhibition (interference) was -5.98% (inactive).

For the compound `CC(=O)Nc1ccccc1Sc1ccc2c3c(cccc13)C(=O)N(c1ccc(C)cc1)C2=O`, the apparent inhibition (interference) is -10.1% (inactive).

On to `Cc1ccc(C2(C)NC(=O)N(CC(=O)Nc3ccccc3C(=O)N3CCCCC3)C2=O)cc1` (stereo not drawn), for which the apparent inhibition (interference) was -11.4% (inactive).

Regarding `O=C1CCC(CCC(=O)N2CCCC(C(=O)c3ccc(Cl)cc3)C2)=NN1` (stereo not drawn), the apparent inhibition (interference) was -3.23% (inactive).

As to `Cc1ccc(NC(=O)COC(=O)C2C3CC4OC(=O)C2C4C3)cc1Cl` (stereo not drawn), the apparent inhibition (interference) is -4.6% (inactive).

As to `CC(C)c1ccc(NC(=S)NNc2ccc(Cl)c(C(=O)O)c2)cc1`, the apparent inhibition (interference) was -8.44% (inactive).

For the compound `COc1ccc(Cl)cc1NC(=O)CCS(=O)(=O)c1ccc(Br)cc1`, the apparent inhibition (interference) is -18.6% (inactive).

For `CS(=O)(=O)C1=NN2C(=N)/C(=C\c3ccc(OCCOc4ccccc4)cc3)C(=O)N=C2S1`, the apparent inhibition (interference) is -4.6% (inactive).

As to `CC[n+]1c(C)n(-c2ccccc2)c2ccc(NC(C)=O)cc21`, the apparent inhibition (interference) is -13.9% (inactive).

Regarding `Cc1ccc(NC(=O)c2cc(-c3ccc(C)o3)nc3ccccc23)nc1`, the apparent inhibition (interference) was -3.5% (inactive).

As for `O=C(Nc1cccnc1)c1cc2cc(Br)ccc2oc1=O`, the apparent inhibition (interference) is -8.18% (inactive).

With `C[C@H](CO)N1C[C@H](C)[C@@H](CN(C)C(=O)NC2CCCCC2)Oc2ccc(NC(=O)c3ccncc3)cc2C1=O`, the apparent inhibition (interference) was -14.8% (inactive).

For `O=C(Nc1cccc(F)c1)c1cc(-c2ccco2)nc2ccccc12`, the apparent inhibition (interference) was -4.88% (inactive).

With `COc1ccc(NC(=O)CN(C)C(=O)/C=C/c2cn(Cc3ccccc3)nc2-c2cccnc2)cc1`, the apparent inhibition (interference) was -11.7% (inactive).

For the compound `Cc1ccn2c(=O)nc(SCC(=O)NCc3ccc4c(c3)OCO4)nc2c1`, the apparent inhibition (interference) was -8.16% (inactive).

With `N#Cc1ccccc1CN1C(=O)S/C(=C/c2cccn2-c2cccc(C(=O)O)c2)C1=O`, the apparent inhibition (interference) was -14.7% (inactive).

As for `Cc1ccc(CCNC(=O)c2ccc3nc4ccccc4c(=O)n3c2)cc1`, the apparent inhibition (interference) was 0.61% (inactive).

For the compound `Cc1ccc(SCC(=O)NC(=O)NCc2ccco2)c(C)c1`, the apparent inhibition (interference) is -4.05% (inactive).

On to `O=C(COC(=O)c1ccc(F)cc1F)Nc1ncccn1`, for which the apparent inhibition (interference) is -16.9% (inactive).

Turning to `CNS(=O)(=O)c1cccc(C(=O)OCC(=O)N2c3ccccc3NC(=O)C2(C)C)c1`, the apparent inhibition (interference) was -15.3% (inactive).

As for `COc1cccc2cc(-c3cc(=O)oc4cc(C)c(O)cc34)oc12`, the apparent inhibition (interference) is -23.3% (inactive).

Take `COC(=O)c1ccccc1NC(=O)C1(S(=O)(=O)c2ccc(Cl)cc2)CC1`: the apparent inhibition (interference) was -20.5% (inactive).

Turning to `O=C(CCC(=O)N/N=C/c1ccc(Br)o1)N/N=C/c1ccc(Br)o1`, the apparent inhibition (interference) was -16.4% (inactive).
